Compound activity from PubChem.
Compounds with a hit are over-represented: about 11% of the library has one in this group of screens.
USP28 inh: blocks human USP28 ubiquitin-rhodamine cleavage; Q96RU2; purified USP28, Ub-rhodamine cleavage fluorescence, 30 min; inhibition, % at 25 µM; 3% of 47,000 active; AID 1645857
OTUD3 block: inhibitors of human OTUD3 deubiquitinase; purified OTUD3, Ub-rhodamine fluorescence, 2 h; AID 1645858; 0.7% of 47,000 active; Q5T2D3; inhibition, % at 25 µM
USP30 inh: inhibitors of human USP30 deubiquitinase; Q70CQ3; purified USP30, Ub-rhodamine cleavage fluorescence; inhibition, % at 25 µM; 5.3% of 47,000 active
USP17 inh: blocks human USP17 ubiquitin-rhodamine cleavage | purified USP17, Ub-rhodamine cleavage fluorescence, 3 h | A8MUK1 | 6.5% of 47,000 active | inhibition, % at 50 µM
Target sequence (A8MUK1 whole entry, looked up): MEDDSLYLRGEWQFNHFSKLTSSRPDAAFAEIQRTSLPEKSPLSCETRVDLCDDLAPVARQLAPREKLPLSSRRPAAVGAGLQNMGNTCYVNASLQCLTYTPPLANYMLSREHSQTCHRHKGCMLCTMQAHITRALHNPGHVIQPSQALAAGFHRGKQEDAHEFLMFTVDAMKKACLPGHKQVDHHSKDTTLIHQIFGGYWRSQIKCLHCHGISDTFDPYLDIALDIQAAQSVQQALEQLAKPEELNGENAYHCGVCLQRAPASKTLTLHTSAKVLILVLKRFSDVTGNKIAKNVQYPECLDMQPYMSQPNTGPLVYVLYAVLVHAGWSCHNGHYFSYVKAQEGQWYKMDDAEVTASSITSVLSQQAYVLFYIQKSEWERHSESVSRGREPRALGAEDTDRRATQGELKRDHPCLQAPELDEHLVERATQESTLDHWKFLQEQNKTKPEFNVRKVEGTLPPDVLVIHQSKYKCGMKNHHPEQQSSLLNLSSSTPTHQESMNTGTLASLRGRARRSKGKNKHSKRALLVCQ
Numbers without * were called inactive. Rule as the data show it: active = inhibition above about 30%; inactive = the rest.

Screening COc1cccc(N2CC(NS(=O)(=O)c3ccc4ccccc4c3)CC2=O)c1 (centres undefined) returned USP28 inh 20, OTUD3 block 13, USP30 inh 33* and USP17 inh 28.
Screening CC1CCc2c(sc(N)c2C(=O)NC2CCCC2)C1 (centres undefined) returned USP28 inh -74, OTUD3 block -64, USP30 inh -243 and USP17 inh -32.
`COC(=O)C1Cc2ccccc2CN1Cc1c(O)ccc2ccccc12` (centres undefined) gave USP28 inh -11, OTUD3 block 6, USP30 inh -12 and USP17 inh 0.
For O=C(COc1ccccc1)NCc1csc(-c2ccccc2)n1 the results were USP28 inh 11, OTUD3 block 12, USP30 inh 31* and USP17 inh 44*.
Screening CCc1nnc(-c2nnc(NC3CCN(C)CC3)c3ccccc23)o1 returned USP28 inh 17, OTUD3 block 22, USP30 inh 32* and USP17 inh 12.
For COC(=O)c1ccccc1NC(=O)c1cc2ccccc2c(=O)s1 the results were USP28 inh -4, OTUD3 block 0, USP30 inh -3 and USP17 inh 0.
Screening O=C(CCCn1c(=O)c2ccccc2n(CC(=O)N2CCN(c3ccccc3)CC2)c1=O)NCc1ccco1 returned USP28 inh -4, OTUD3 block 6 and USP30 inh -18.
O=C(NCc1cccnc1)C1CCN(c2cc(N3CCOCC3)ncn2)CC1 was read as USP28 inh 13, OTUD3 block 12, USP30 inh 43* and USP17 inh 11.
Screening COc1ccc(CC(=O)N2CCc3cc(-c4noc(C)n4)ccc32)cc1 returned USP28 inh 33*, OTUD3 block 8, USP30 inh 6 and USP17 inh 12.
For CCn1c(=O)c(CCC(=O)NCc2ccc(OC)cc2)c(C)c2c(C)nn(-c3ccccc3C)c21 the results were USP28 inh 56*, OTUD3 block 24, USP30 inh 77* and USP17 inh 70*.
CC(=O)c1ccc(S(=O)(=O)N2CCC3(CC2)NC(=O)c2ccccc2N3)cc1 was read as USP28 inh 2, OTUD3 block 3, USP30 inh 12 and USP17 inh 16.
Screening CCn1nccc1C1CCCN1C(=O)Nc1ccc2c(c1)OCO2 (centres undefined) returned USP28 inh -8, OTUD3 block -8, USP30 inh -24 and USP17 inh -7.
For O=C1c2cc3ccccc3nc2C2CCCCN12 (centres undefined) the results were USP28 inh -10, OTUD3 block 0, USP30 inh -13 and USP17 inh 0.
`O=C(c1ccccn1)N1Cc2ccnn2CC(COCC2CC2)C1` (centres undefined) gave USP28 inh 8, OTUD3 block 21, USP30 inh 13 and USP17 inh -2.
For COc1ccc(CN2C(=O)c3cc4occc4n3CC2(C)C(=O)NC2CCCCC2)cc1 (centres undefined) the results were USP28 inh -5, OTUD3 block -7, USP30 inh -27 and USP17 inh -2.
COc1ccc(C)cc1NC(=O)C1CC(=O)Nc2nc(SCc3ccccc3)nn21 (centres undefined) was read as USP28 inh 6, OTUD3 block 8, USP30 inh -6 and USP17 inh 53*.
`O=C(NC1CCCC1)C1CCC(Cn2c(=O)c3ccccc3n(Cc3cccc([N+](=O)[O-])c3)c2=O)CC1` (centres undefined) gave USP28 inh 2, OTUD3 block 0, USP30 inh 26 and USP17 inh 13.
`CCCc1c(C(=O)O)c(O[C@H]2O[C@H](C)[C@@H](OC)[C@H](OC)[C@@H]2OC)cc2cc3c(c(O)c12)C(=O)c1c(O)cc(O[C@@H]2O[C@@H](C)[C@H](O[C@H]4O[C@H](C)[C@@H](OC)[C@H](OC)[C@@H]4O)[C@@H](OC)[C@H]2O)cc1C3=O` gave USP28 inh -84, OTUD3 block -31, USP30 inh -316 and USP17 inh 55*.
For Cc1nc(-c2ccncc2)nc2c1CCC(=O)N2C1CCCCC1 the results were USP28 inh -9, OTUD3 block -9, USP30 inh -27 and USP17 inh -51.
Screening CC1CCC2C(C)(C)C(O)CCC2(C)C12Cc1c(cc3c(c1O)CN(CCCCC(=O)O)C3=O)O2 (centres undefined) returned USP28 inh 12, OTUD3 block 13, USP30 inh -38 and USP17 inh 49*.
`Cc1ccc(-c2cc(C(=O)Nc3ccc4c(c3)OCCO4)c3ccccc3n2)o1` gave USP28 inh 7, OTUD3 block 8, USP30 inh -41 and USP17 inh 39*.
O=C(Nc1ccccc1)Nc1cnc2ccc(C(=O)NCc3ccncc3)cn2c1=O was read as USP28 inh 10, OTUD3 block 12, USP30 inh 19 and USP17 inh 16.
COc1cc(NCc2nc3scc(-c4ccccc4)c3c(=O)[nH]2)cc(OC)c1 was read as USP28 inh -16, OTUD3 block -17, USP30 inh -55 and USP17 inh -4.
`Cc1ccc(-n2nc(C)c3c2NC(=O)[C@@H](NC(=O)c2ccccc2)[C@@H]3c2ccc(F)cc2)cc1` gave USP28 inh 48*, OTUD3 block -9, USP30 inh -6 and USP17 inh 5.
For Cc1cccc(N2CCN(C(=O)CN3Cc4ccccc4C3=O)CC2)c1C the results were USP28 inh -4, OTUD3 block -5, USP30 inh -6 and USP17 inh -15.
CC(OC(=O)c1ccc(N(C)C)cc1)C(=O)Nc1ccc2c(c1)OCCO2 (centres undefined) was read as USP28 inh 26, OTUD3 block 5, USP30 inh 18 and USP17 inh 40*.
`COc1cc(CSc2nnc(-c3ccco3)o2)c(OC)cc1Br` gave USP28 inh 15, OTUD3 block 3, USP30 inh 17 and USP17 inh 2.
Screening O=C(NCCc1ccccc1)N1CCc2nc[nH]c2C1 returned USP28 inh -7, OTUD3 block -5, USP30 inh -15 and USP17 inh -17.
O=C1C/C(=C\c2cccc(Cl)c2)Cc2ccccc21 was read as USP28 inh 54*, OTUD3 block 27, USP30 inh 39* and USP17 inh 26.
For CCOc1cccc2nnc(NC(=O)Nc3ccccc3CC)n12 the results were USP28 inh 10, OTUD3 block 0, USP30 inh 54* and USP17 inh 56*.
`COc1ccc(C(=O)Nc2nc3n(n2)C(c2ccccc2)CC(=O)N3)cc1` (centres undefined) gave USP28 inh 10, OTUD3 block 20, USP30 inh 35* and USP17 inh 73*.
Screening CC(O)/C=C/C1OC(=O)CC1Nc1ccc(CO)cc1 (centres undefined) returned USP28 inh 2, OTUD3 block 0, USP30 inh 0 and USP17 inh 44*.
For O=C(NCc1ccc(F)cc1)C1CCN(C(=O)c2cc(-c3cccnc3)n[nH]2)CC1 the results were USP28 inh -6, OTUD3 block 2, USP30 inh 0 and USP17 inh -5.
`COc1ccc2c(C)c(CC(=O)N3CCC[C@H]3C(=O)O)c(=O)oc2c1C` gave USP28 inh 12, OTUD3 block 32*, USP30 inh 20 and USP17 inh 19.
